# Assay results: PubChem BioAssay
# Several values for one entry are separate records, joined by “and”; a condition that tells them apart may be missing. Identical values can stand only once. Activity calls are given as the source filed them.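 Rule for the calls, unless noted: active = compounds whose cell count with miR-34 switched on is under 0.7 times the count with it off; inactive = the rest.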
# Columns and labels:
# [1] = hESC survival regulators, cell-based (AID 493140; call rule not given here;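 note: cells exposed to compounds for four days before counting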); conditions: human embryonic stem cell survival screen; stronger effect = higher value
# [2] = stimulators of insulin release from INS-1E, primary screen, cell-based, 5 mM glucose, NPC library (AID 1117329;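 active = compound raises insulin release from rat beta cells at 5 mM glucose, no numeric limit stated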); conditions: rat INS-1E insulin secretion, at 10 µM, stronger effect = higher value
# [3] = growth inhibition of GSK3B-pretreated HCT116 cells – cell-based, CellTiter-Glo, 0.2 to 20 µM (AID 1117336;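 active = compounds lowering colon cancer cell viability after pretreatment blocking the GSK3B kinase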); conditions: HCT116 viability after GSK3B inhibitor, at 20 µM, stronger effect = higher value
# [4] = inhibition of endothelial tube formation, primary screen, imaging, VEGF stimulated, CD31 staining, tube area, NPC library (AID 1117340;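 active = compound that reduces growth-factor-driven endothelial tube area in a mixed cell culture, no cutoff stated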); conditions: VEGF-stimulated ADSC/ECFC co-culture, at 10 µM, stronger effect = higher value
# [5] = glucagon-like peptide 1 release enhancers, primary assay, NCI-H716 cell line, NPC library (AID 1117341;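 active = compound raises GLP1 secretion from the human gut endocrine cells, with no numeric limit stated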); conditions: NCI-H716 cells, at 10 µM, stronger effect = higher value
# [6] = HCT116 colon cancer cell growth inhibition, primary screen, CellTiter-Glo luminescence, NPC library (AID 1117342;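 active = compounds that lower survival of HCT116 colon cancer cells in the luminescence readout, no numeric limit stated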); conditions: at 20 µM (top of the series)
# [7] = CellTiter-Glo luminescent readout of SW480 viability loss, NPC library primary (AID 1117343;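 active = compounds that lower viability of the colon cancer cells in the luminescence readout, with no numeric limit stated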); conditions: CellTiter-Glo luminescence; at 20 µM (top of the series) unless noted
# [8] = decreased DLD-1 cellular survival, CellTiter-Glo luminescent readout, NPC compound collection, primary HTS (AID 1117346;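 active = compounds that lower survival of DLD-1 colon cancer cells in the luminescence readout, no cutoff given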); conditions: DLD-1 viability, CellTiter-Glo luminescence; at 20 µM (top of the series)
# [9] = target: 6-phosphogluconate dehydrogenase, decarboxylating (Homo sapiens) (UniProt P52209); assay: 6PGD enzyme inhibitors, primary screen, biochemical, human, recombinant enzyme, NADPH absorbance (AID 1159550;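 active = at least 20% inhibition of 6-phosphogluconate dehydrogenase activity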); conditions: recombinant 6PGD, NADPH absorbance 341 nm; at 10 µM; stronger effect = higher value
# [10] = differential killing of epithelial or mesenchymal cells, primary screen, imaging, PC-3E GFP, TEM4-18 mCherry, co-culture (AID 1345086;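 active = compounds killing one labelled cell type while sparing the other, by normalised counts and ratio limits, not self-fluorescent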;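 for all read-outs here: cells exposed to compound for 72 h before imaging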;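 for red/green cell ratio (normalised): normalised mesenchymal count divided by normalised epithelial count so high means epithelial killing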); conditions: imaging cell counts, at 1 µM; for red/green cell ratio (normalised): actives lie on both sides, counts scaled to control wells, 1 = unselective
# [11] = sensitizers of A549 cells to miR-34 induction, primary screen, imaging, A549 dox-inducible miR-34, nuclei and caspase counts (AID 1347080); conditions: A549 miR-34 inducible, Hoechst nuclei count, 48 h
# [12] = target: NAD(+) hydrolase SARM1 (Homo sapiens) (UniProt Q6SZW1); assay: SARM1 TIR NADase inhibitors, cell lysate, NAD-Glo luminescence (AID 1508614;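 active = compound whose remaining NAD level is above about 45 nM, limit read from the data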;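 note: higher remaining NAD means stronger inhibition of SARM1 NADase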); conditions: SAM-TIR HEK293T lysate NADase, at 1 µM, stronger effect = higher value
# [13] = target: Mitogen-activated protein kinase 7 (Homo sapiens) (UniProt Q13164); assay: ERK5 transactivation activators in reporter cells, primary screen, cell-based, HTS (AID 1508626;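 active = luciferase signal above three times the same-plate solvent-only control wells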;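 note: luciferase driven by Gal4-ERK5 fusion binding five Gal4 sites before minimal TATA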); conditions: HeLa Gal4-ERK5 transactivation, 18 h, at 5 µM, stronger effect = higher value
# [14] = viability rescue of complex I mutant cybrids, primary screen, cell-based, galactose medium, ATP luminescence (AID 1645843;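 active = z-score of at least 1.8 in each of two replicates, scored against plate mean and spread of sample wells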;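 note: positive z means more ATP and so rescue of galactose-driven cybrid death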); conditions: complex I mutant cybrid cells, 72 h, stronger effect = higher value
# [15] = stimulators of nuclear beta-catenin in C2C12, primary screen, imaging, WNT3A-conditioned medium, mouse C2C12, NPC library (AID 1117326; in the data active = nuclear beta-catenin stimulation mostly above about 4.2%, no sharp cut-off; inactive = mostly below about 10%); conditions: stronger effect = higher value
# [16] = survival rescue of mitochondrial mutant cells in low glucose, primary screen, MELAS cybrids, Rieske KO mouse fibroblasts, CellTiter-Glo (AID 1508586;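 active = mean z-score across replicates of 1.96 or higher in either the MELAS or the Rieske mutant cell line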;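 note: z relative to plate mean and SD of compound and empty wells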)
# [17] = measured here: epithelial PC-3E GFP cell survival
# [18] = measured here: mesenchymal TEM4-18 mCherry cell survival
# [19] = stronger effect = lower value, cell number ratio, induced over uninduced
# [20] = measured here: relative caspase fold change +Dox/-Dox
# [21] = measured here: total cells with miR-34 induction, stronger effect = lower value
# [22] = measured here: total cells without miR-34 induction
# [23] = MELAS cybrid survival, CellTiter-Glo 48 h, stronger effect = higher value
# [24] = Rieske KO mouse fibroblast survival, CellTiter-Glo 72 h
# Sequence of Mitogen-activated protein kinase 7 (Homo sapiens) (Q13164 whole entry, looked up, the tested form may be a part): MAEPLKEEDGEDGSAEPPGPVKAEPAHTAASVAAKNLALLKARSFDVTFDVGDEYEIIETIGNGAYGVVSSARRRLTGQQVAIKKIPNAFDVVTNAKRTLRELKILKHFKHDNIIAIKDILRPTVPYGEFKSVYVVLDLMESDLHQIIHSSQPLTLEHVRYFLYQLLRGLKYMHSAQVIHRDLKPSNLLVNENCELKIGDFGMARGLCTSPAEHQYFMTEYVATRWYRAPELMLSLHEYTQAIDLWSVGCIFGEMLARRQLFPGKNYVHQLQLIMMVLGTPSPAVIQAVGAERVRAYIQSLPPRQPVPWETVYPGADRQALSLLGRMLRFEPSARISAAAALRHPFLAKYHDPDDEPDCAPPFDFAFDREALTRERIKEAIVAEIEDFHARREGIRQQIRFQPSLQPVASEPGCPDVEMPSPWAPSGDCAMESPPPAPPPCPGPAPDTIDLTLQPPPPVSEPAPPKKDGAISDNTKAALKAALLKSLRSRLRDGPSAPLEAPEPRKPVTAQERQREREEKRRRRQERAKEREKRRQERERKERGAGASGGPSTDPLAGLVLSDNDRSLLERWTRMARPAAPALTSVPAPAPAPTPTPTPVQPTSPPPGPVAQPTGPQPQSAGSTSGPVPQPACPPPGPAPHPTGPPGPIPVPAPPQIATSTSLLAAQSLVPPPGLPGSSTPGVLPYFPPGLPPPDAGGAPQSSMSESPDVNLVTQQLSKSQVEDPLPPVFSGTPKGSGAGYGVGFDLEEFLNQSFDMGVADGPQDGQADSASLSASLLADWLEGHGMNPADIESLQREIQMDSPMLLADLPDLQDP
# Sequence of NAD(+) hydrolase SARM1 (Homo sapiens) (Q6SZW1 whole entry, looked up, the tested form may be a part): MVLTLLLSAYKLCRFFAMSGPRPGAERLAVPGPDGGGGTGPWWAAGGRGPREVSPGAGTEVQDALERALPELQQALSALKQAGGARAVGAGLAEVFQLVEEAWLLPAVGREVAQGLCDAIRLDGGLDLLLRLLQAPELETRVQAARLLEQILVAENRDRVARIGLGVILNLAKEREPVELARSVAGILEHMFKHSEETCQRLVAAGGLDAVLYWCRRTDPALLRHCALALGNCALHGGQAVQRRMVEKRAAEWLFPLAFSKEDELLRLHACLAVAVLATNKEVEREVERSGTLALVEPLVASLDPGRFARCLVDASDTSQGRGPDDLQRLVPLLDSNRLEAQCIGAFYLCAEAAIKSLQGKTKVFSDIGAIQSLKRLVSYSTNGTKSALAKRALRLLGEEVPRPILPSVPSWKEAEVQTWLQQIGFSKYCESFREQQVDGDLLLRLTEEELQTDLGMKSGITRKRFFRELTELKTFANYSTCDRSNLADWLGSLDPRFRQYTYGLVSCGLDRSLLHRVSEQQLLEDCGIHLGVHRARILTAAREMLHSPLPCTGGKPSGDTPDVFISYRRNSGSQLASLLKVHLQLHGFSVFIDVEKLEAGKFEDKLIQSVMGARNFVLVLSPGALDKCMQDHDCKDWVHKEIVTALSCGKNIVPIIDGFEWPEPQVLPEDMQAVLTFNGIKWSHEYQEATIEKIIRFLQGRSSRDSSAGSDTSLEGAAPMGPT
# Sequence of 6-phosphogluconate dehydrogenase, decarboxylating (Homo sapiens) (P52209 whole entry, looked up): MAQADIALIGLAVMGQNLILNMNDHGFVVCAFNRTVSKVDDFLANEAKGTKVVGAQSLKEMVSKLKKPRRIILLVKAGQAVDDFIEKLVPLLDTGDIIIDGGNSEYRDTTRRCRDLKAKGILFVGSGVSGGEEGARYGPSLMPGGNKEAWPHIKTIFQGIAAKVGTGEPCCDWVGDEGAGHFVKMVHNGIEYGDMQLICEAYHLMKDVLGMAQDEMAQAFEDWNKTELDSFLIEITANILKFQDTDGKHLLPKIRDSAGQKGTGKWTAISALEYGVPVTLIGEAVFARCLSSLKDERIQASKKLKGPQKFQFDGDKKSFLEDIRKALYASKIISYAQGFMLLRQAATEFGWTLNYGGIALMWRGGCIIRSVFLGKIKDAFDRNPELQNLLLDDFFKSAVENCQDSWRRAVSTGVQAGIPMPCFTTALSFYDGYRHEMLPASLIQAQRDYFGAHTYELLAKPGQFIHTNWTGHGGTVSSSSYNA
smiles,measurement,setting,value
CN/C(=C\[N+](=O)[O-])NCCSCc1ccc(CN(C)C)o1,survival,[1],19.6 (inactive)
same,insulin secretion stimulation,[2],-1% (inactive)
same,viability decrease,[3],-7.5% (inactive)
same,tube area decrease,[4],7% (inactive)
same,GLP1 secretion stimulation,[5],-1.4% (inactive)
same,inhibition of viability,[6],2.23% (inactive)
same,viability decrease (inhibition),[7],-25.8% (inactive)
same,viability decrease (inhibition),[8],-22.7% (inactive)
same,inhibition,[9],-3.38% (inactive)
same,red/green cell ratio (normalised),[10],1.01 (inactive)
same,normalised cell number,[10]; [17],1.03
same,normalised cell number,[10]; [18],1.04
same,fold change,[11]; [19],0.934 (inactive) and 0.989 (inactive) and 0.926 (inactive)
same,fold change,[11]; [20],0.757 and 2.23 and 4.08
same,cell count,[11]; [21],10600 and 10300 and 12000
same,cell count,[11]; [22],11300 and 10400 and 13000
same,remaining NAD,[12],10 nM (inactive)
same,luciferase signal,[13],28 AU (inactive)
same,z-score,[14],0.37 (inactive) and -0.285 (inactive)
CC12CCC(CC1)C(C)(C)O2,nuclear beta-catenin stimulation,[15]; at 10 µM,1.8% (inactive)
same,nuclear beta-catenin stimulation,"[15]; stimulation, at 2 µM",17.2%
same,viability decrease,[3],4.1% (inactive)
same,inhibition of viability,[6],7.2% (inactive)
same,viability decrease (inhibition),[7],5% (inactive)
same,viability decrease (inhibition),[8],4.4% (inactive)
same,inhibition,[9],-15.6% (inactive)
same,red/green cell ratio (normalised),[10],0.83 (inactive)
same,normalised cell number,[10]; [17],1.13
same,normalised cell number,[10]; [18],0.94
same,remaining NAD,[12],10 nM (inactive)
COCCCOc1ccnc(CS(=O)c2nc3ccccc3[nH]2)c1C (stereo not drawn),nuclear beta-catenin stimulation,[15]; at 10 µM,0% (inactive)
same,nuclear beta-catenin stimulation,"[15]; stimulation, at 2 µM",9.8%
same,viability decrease,[3],32.7% (inactive)
same,inhibition of viability,[6],20.2% (inactive)
same,viability decrease (inhibition),[7],4.6% (inactive)
same,viability decrease (inhibition),[8],-10.8% (inactive)
same,red/green cell ratio (normalised),[10],0.79 (inactive)
same,normalised cell number,[10]; [17],1.16
same,normalised cell number,[10]; [18],0.91
same,fold change,[11]; [19],0.932 (inactive) and 0.863 (inactive)
same,fold change,[11]; [20],1.16 and 3.79
same,cell count,[11]; [21],9170 and 10700
same,cell count,[11]; [22],9840 and 12400
same,remaining NAD,[12],10 nM (inactive)
same,luciferase signal,[13],200 AU (inactive)
same,z-score,[14],-0.225 (inactive)
COc1ccc2cc([C@H](C)C(=O)O)ccc2c1,survival,[1],2.08 (inactive)
same,insulin secretion stimulation,[2],-0.7% (inactive)
same,viability decrease,[3],-21% (inactive)
same,tube area decrease,[4],16.3% (inactive)
same,GLP1 secretion stimulation,[5],-1.7% (inactive)
same,inhibition of viability,[6],-1.1% (inactive)
same,viability decrease (inhibition),[7],30.2% (inactive)
same,viability decrease (inhibition),[8],-14.8% (inactive)
same,inhibition,[9],-2.26% (inactive)
same,red/green cell ratio (normalised),[10],1.07 (inactive)
same,normalised cell number,[10]; [17],1.19
same,normalised cell number,[10]; [18],1.27
same,z-score,[16]; [23],0.168 (inactive)
same,z-score,[16]; [24],-0.681
same,remaining NAD,[12],10 nM (inactive)
same,luciferase signal,[13],36 AU (inactive)
same,z-score,[14],0.36 (inactive) and 0.18 (inactive) and 0.675 (inactive)
O=C1CN(/N=C/c2ccc([N+](=O)[O-])o2)C(=O)N1,survival,[1],10.8 (inactive)
same,insulin secretion stimulation,[2],-2.7% (inactive)
same,viability decrease,[3],26.8% (inactive)
same,tube area decrease,[4],-36% (inactive)
same,GLP1 secretion stimulation,[5],-0.3% (inactive)
same,inhibition of viability,[6],18.2% (inactive)
same,viability decrease (inhibition),[7],46.4% (active)
same,viability decrease (inhibition),[8],8.55% (inactive)
same,inhibition,[9],-10.5% (inactive)
same,red/green cell ratio (normalised),[10],0.97 (inactive)
same,normalised cell number,[10]; [17],1.08
same,normalised cell number,[10]; [18],1.05
same,fold change,[11]; [19],0.928 (inactive) and 0.958 (inactive)
same,fold change,[11]; [20],1.23 and 1.67
same,cell count,[11]; [21],8440 and 12500
same,cell count,[11]; [22],9100 and 13100
same,z-score,[16]; [23],-2.68 (inactive)
same,z-score,[16]; [24],-2.1
same,remaining NAD,[12],10 nM (inactive)
same,luciferase signal,[13],40 AU (inactive)
